Reference: the supplement of paper PMC6555819

Assays:
Assay in all cases: PBM binding z-score (relative to random genomic background probes); higher = stronger binding; sequences stand for … in GC…GCGATTGACAGCGTAGAATGAAGG
[1] = system: PPARg:RXRa DBDmut IVT, anti-RXR (DBD mutation: RXRa K156A/R161A, NR concentration 270 nM, RXRa partner concentration 90 nM)
Procedure, shortened: (§1)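 Binding z-scores were set against random background probes. The data came from custom Agilent 4×180K protein-binding microarrays carrying double-stranded probes with 34-nt variable regions, incubated 1 h with ligand-free nuclear receptor dimers. Partner-specific antibodies detected binding, and scanned fluorescence was regression-normalized.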

[2] = system: PPARg:RXRa IVT, anti-PPARg (NR concentration 270 nM, RXRa partner concentration 90 nM)
Procedure, shortened: as §1

[3] = system: PPARg DBDmut:RXRa IVT, anti-PPARg (DBD mutation: PPARg1 K132A/R137A, NR concentration 270 nM, RXRa partner concentration 90 nM)
Procedure, shortened: as §1

[4] = system: PPARg DBDmut IVT, anti-PPARg (DBD mutation: PPARg1 K132A/R137A, NR concentration 270 nM)
Procedure, shortened: as §1

[5] = system: PPARg homodimer (NR concentration 180 nM)
Procedure, shortened: as §1

[6] = system: PXR:RXRa (NR concentration 270 nM, RXRa partner concentration 90 nM)
Procedure, shortened: as §1

[7] = system: PXR homodimer (NR concentration 270 nM)
Procedure, shortened: as §1

[8] = system: RARa:RXR (NR concentration 270 nM, RXRa partner concentration 90 nM)
Procedure, shortened: as §1

[9] = system: RARa homodimer (NR concentration 270 nM)
Procedure, shortened: as §1

[10] = system: RARb:RXRa (NR concentration 270 nM, RXRa partner concentration 90 nM)
Procedure, shortened: as §1

| Sequence | PBM binding z-score [1] | PBM binding z-score [2] | PBM binding z-score [3] | PBM binding z-score [4] | PBM binding z-score [5] | PBM binding z-score [6] | PBM binding z-score [7] | PBM binding z-score [8] | PBM binding z-score [9] | PBM binding z-score [10] |
| --- | --- | --- | --- | --- | --- | --- | --- | --- | --- | --- |
| CGTCCAAGGTTAGCAGGTCAGTGAAAGCGACGTG | 2 | 2.5 | -0.8 | -0.782 | 1.06 | 1.18 | -0.346 | 2.01 | -0.223 | 3.08 |
| TAGCCTAGGTCTTTCAGGGGCCAGTATAGAAAGC | -0.411 | 0.431 | -0.836 | 0.0901 | -0.27 | -0.417 | -0.804 | -0.214 | -1.24 | 0.577 |
| GCTGCTAGGTCAGGTTGGTCACCTAACGGGTACG | 2.48 | 2.8 | -1.27 | -1.36 | 0.888 | 0.48 | -0.213 | 1.27 | 0.0555 | 3.39 |
| AATACAGGGTCACTAGGCCAGAGAAGGTACGAAT | 4.07 | 5.68 | 1.28 | 1.34 | 1.96 | 3.02 | 0.776 | 3.74 | 0.823 | 4.2 |
| TCATATAGGTAAAGGTGAAACTCGAACGATATGA | 4.08 | 4.59 | 1.59 | 2.12 | 1.36 | 1.13 | -0.357 | 1.76 | 0.238 | 2.05 |
| TCTAGTTAGTCAAAGGTCACACACTCGAAATGCG | 2.7 | 4.43 | 1.17 | 3.06 | 5.38 | 5.63 | 2.01 | 6.72 | 3.05 | 4.74 |
| CGTCCAAGGTCAATGCTAGGTCAATGAAAGCATT | 2.82 | 4.3 | 0.467 | 0.337 | 5.41 | 5.09 | 1.55 | 5.61 | 1.61 | 5.25 |
| ACTACTAGTTGACTTAGGGCAACCGATACGACGC | 0.365 | 0.47 | 0.77 | 0.857 | 0.669 | 0.14 | -0.0753 | 0.458 | 0.347 | 0.59 |
| GCGACTGGGGTAAAGCAGGTTACCATAAGGTTGG | 3.33 | 2.74 | -0.328 | -0.991 | -0.0118 | 0.651 | -0.238 | 0.955 | -0.412 | 0.44 |
| CCTAGCAGGCCAGGGTCCCTCAAGCATTTCGCTT | -0.423 | -0.501 | -1.5 | -1.43 | -0.522 | -0.483 | -0.449 | -0.227 | -0.786 | -0.0655 |
| ATCGAAAGGTCGTGAGGTGAGTCTACAGAAAGGC | 0.266 | 2.6 | 0.998 | 0.581 | 1.51 | 2.97 | -0.0415 | 3.84 | 0.605 | 3.87 |
| CAAACTAGGTCCAGGTCAAAGTCGGTTTGTGCCA | 3.43 | 3.67 | 0.261 | -0.192 | 1.29 | 2.57 | 0.685 | 2.22 | 0.417 | 2.9 |
| GCATATAGGTAATAGAAGGTGAAAGTCCGATTGT | 3.98 | 3.21 | 0.445 | 0.104 | 0.675 | 0.246 | 0.153 | 0.961 | 0.689 | 0.402 |
| GCGATTGGGGCATCAGCAGGTTACCATAACTTAA | 1.79 | 0.996 | -0.746 | -0.408 | 0.245 | 0.113 | -0.0157 | 0.281 | -0.368 | 0.823 |
| CCTAGTTGGTCACGGTCACACACGCTATAGGTAC | 2.6 | 3.1 | 1.29 | 1.48 | 1.79 | 0.642 | 0.636 | 0.844 | 1.66 | 2.53 |
| CCTACTGGTCCACGAAAGGTCATTGATTCAGTGA | 0.842 | 1.87 | 0.736 | -0.00763 | 4.11 | 5.53 | 3.24 | 5.86 | 2.86 | 3.95 |
| ATCTCTAGGTAAATATAGTTCAGTGAATGCAAAT | 1.8 | 1.91 | 1.61 | 1.65 | 1.19 | 1.38 | 0.957 | 0.923 | 1.21 | 0.851 |
| CTCGAAAGGTCGGTTGAGGTGAGTGTACGGATAA | 0.169 | 1.3 | 0.72 | -0.675 | 1.07 | 3.54 | 0.527 | 3.02 | 0.735 | 3.07 |
| ATATGTAGGTAAGCTGGGGTCATTCAGACTAGGC | 6.08 | 5.46 | 1.69 | 1.13 | 1.48 | 6.07 | 3.4 | 5.45 | 0.719 | 2.67 |
| CCAGCTAGGTCATGGTCAGCTAATCTACAGTATG | 4.7 | 4.17 | 0.901 | 0.516 | 1.52 | 1.12 | -0.327 | 2.34 | 0.48 | 3.97 |
| ATCTCTAGGTAACCAAGTTCAGAGAATGCCGAAC | 3.4 | 2.88 | 1.18 | 0.83 | 0.879 | 2.15 | 1.71 | 0.548 | 0.605 | 1.22 |
| AGTCAAAGCTCAGGACGAGGTAACGTAAAGCACG | -0.71 | -0.0403 | -0.126 | -0.455 | 0.053 | -0.435 | -0.405 | 0.159 | -0.547 | -0.0865 |
| ACAGACAGGTGAGTGAAGGTAACTCTGCTGGACG | 0.709 | 0.604 | 0.385 | 0.0284 | -0.0621 | -0.18 | -0.457 | 0.173 | -0.76 | 0.594 |
